About 83,000 compounds went through this panel and 20% of them were active in at least one assay; those are over-represented in the sample as a whole.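 Results are percent growth after 48 hours of single-concentration exposure. 100 means growth as in untreated cells, lower positive values show inhibition; negative values down to -100 show cell death.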 Values without a mark were called inactive. The source made the active and inactive calls. Rule for the calls: active = growth percent below 10; inactive = the rest.
Legend:
Test in all cases: NCI-60 one-dose screen, 48 h (100 = growth as untreated, 0 = no growth, -100 = all killed)
Settings in all cases: 10 µM unless noted
NCI-H23 lung = test system: NCI-H23 lung
NCI-H322M lung = test system: NCI-H322M lung
HOP-62 NSCLC = test system: HOP-62 NSCLC
NCI-H460 lung = test system: NCI-H460 lung
HOP-92 NSCLC = test system: HOP-92 NSCLC
NCI-H522 lung = test system: NCI-H522 lung
A549/ATCC NSCLC = test system: A549/ATCC NSCLC
786-0 renal = test system: 786-0 renal
COLO 205 colon = test system: COLO 205 colon
DU-145 prostate = test system: DU-145 prostate
MALME-3M melanoma = test system: MALME-3M melanoma
MDA-MB-231 breast = test system: MDA-MB-231 breast
RXF 393 renal = test system: RXF 393 renal
SF-268 CNS = test system: SF-268 CNS
SF-295 CNS = test system: SF-295 CNS
SF-539 CNS = test system: SF-539 CNS
UACC-257 melanoma = test system: UACC-257 melanoma
M14 melanoma = test system: M14 melanoma
HCT-15 colon = test system: HCT-15 colon
K-562 leukemia = test system: K-562 leukemia

| SMILES | growth (NCI-H23 lung) | growth (NCI-H322M lung) | growth (HOP-62 NSCLC) | growth (NCI-H460 lung) | growth (HOP-92 NSCLC) | growth (NCI-H522 lung) | growth (A549/ATCC NSCLC) | growth (786-0 renal) | growth (COLO 205 colon) | growth (DU-145 prostate) | growth (MALME-3M melanoma) | growth (MDA-MB-231 breast) | growth (RXF 393 renal) | growth (SF-268 CNS) | growth (SF-295 CNS) | growth (SF-539 CNS) | growth (UACC-257 melanoma) | growth (M14 melanoma) | growth (HCT-15 colon) | growth (K-562 leukemia) |
| --- | --- | --- | --- | --- | --- | --- | --- | --- | --- | --- | --- | --- | --- | --- | --- | --- | --- | --- | --- | --- |
| COC(=O)C1(C)COP(=O)(Nc2ccc(OC)cc2)OC1 (stereo not given) | 102% | 90.3% | 107% | 109% | 109% | 111% | 98% | 99.1% | 109% | 111% | 116% | 110% | 113% | 103% | 107% | 104% | 98.7% | 102% | 108% |  |
| COc1ccc(-c2nsc3c2NC(=O)CC3c2ccc3c(c2)OCCO3)cc1 (stereo not given) | 29% | 74.8% | 34.8% | 6.65% (active) | 66.1% | -15.2% (active) | 28.9% | 28.3% | -70.4% (active) | 5.37% (active) | 59.9% |  | 0.635% (active) | 55.4% | 0.403% (active) | -17% (active) | 76.2% | 19.7% | 14.6% | 13.3% |
| CCc1ccc(CNCC(O)c2ccccc2)cc1 (stereo not given) | 69.1% | 75.6% | 76.6% | 77% | 12.7% | 77.7% | 73.8% | 87.5% | 7.32% (active) | 79.7% |  | 47% | 61.6% | 90.1% |  | 86.5% | 93.1% | 58.7% | 43.9% | 22% |
| COc1nc2c(c(=O)n1C)N=C1c3ccccc3C(=O)C1C(c1ccccc1)N2 (stereo not given) | 94.1% | 104% | 86.9% | 103% | 89.2% | 102% | 91.5% | 84.7% | 106% | 94.6% | 83.2% | 89.2% |  | 85.3% |  | 93.7% | 96.7% | 82.9% | 90.5% | 74.8% |
| Brc1ccc(Nc2nc3ccccc3nc2Nc2ccc(Br)cc2)cc1 | -16.4% (active) | -13.1% (active) | -63.4% (active) | 2% (active) | -25.9% (active) | -54.1% (active) | -6.83% (active) | -30.2% (active) | -96.2% (active) | 14.2% |  | -80.4% (active) | -32.9% (active) | 3.08% (active) | -75.6% (active) | -8.61% (active) | -43% (active) | -60.7% (active) | -21% (active) | -20% (active) |
| CC(=O)SC1CC(=O)C=C2CCC3C4CCC(=O)OC4(C)CCC3C21C (stereo not given) | 111% | 120% | 106% | 115% | 97.6% | 92.7% | 105% | 101% | 116% | 116% | 195% |  |  | 105% |  | 94.9% | 100% | 97.7% | 106% | 103% |
| Nc1nc(N)c2c(n1)NC1(C=C(O)c3ccccc31)C1=C(N2)c2ccccc2C1=O (stereo not given) | 104% | 123% | 104% | 105% | 87% | 95.3% | 110% | 104% | 118% | 98.7% | 108% | 107% |  | 104% | 109% | 109% | 120% | 105% | 112% | 95.5% |
| O=c1nc2sc3nc4ccccc4cc3cc-2s1 | 101% | 106% | 104% | 106% | 125% | 122% | 117% | 103% | 127% | 114% | 116% | 108% | 117% | 132% | 104% | 101% | 98.8% | 100% | 104% |  |
| CCCCCCCCCCOC(=O)c1ccccc1C(=O)OCCCC | 107% | 108% | 107% | 120% | 91.3% | 91.2% | 111% | 106% | 117% | 114% | 157% |  |  | 109% |  | 103% | 111% | 100% | 111% | 99.9% |
| CC(=O)n1cc(-c2c[nH]c3ccccc23)c(-c2ccc(Cl)cc2)n1 | 76.2% | 83.6% | 66.3% | 82.3% | 79.7% | 74.8% | 93.7% | 78.9% | 92.4% | 96.3% | 87.2% |  | 80.6% | 86.5% | 75.3% | 81.7% | 103% | 76.1% | 80.9% | 94.3% |
| COc1ccc(-c2nsc3c2NC(=O)CC3c2ccsc2)cc1 (stereo not given) | 39.6% | 42.4% | 33.5% | 6.14% (active) | 71.9% | 11.6% | 27.4% | 29.8% | -77.3% (active) | -8.61% (active) | 43.6% |  | 18% | 47.1% | 2.29% (active) | -7.51% (active) | 77.3% | 18% | 13.8% | 13.3% |
| CC1=CCC(OC(=O)C(C)(C)CCC(O)(C(=O)OC2(C(C)C)CCC3(C)OC3C2)C(C)C)(C(C)C)CC1 (stereo not given) | -73.2% (active) | -93% (active) | -66.7% (active) | -84.2% (active) | -71.7% (active) | -76.3% (active) | -82.8% (active) | -90.5% (active) | -61.5% (active) | -95.8% (active) | -84.1% (active) | -63.1% (active) | -91.2% (active) | -74.5% (active) | -92.2% (active) | -97.3% (active) | -57.6% (active) | -81% (active) | -59.8% (active) |  |
| COc1cc(C2C(C#N)=C(N)OC3=C2C(=O)c2ccccc2C3=O)cc(OC)c1OC (stereo not given) | 31.4% | 48.1% | 7.45% (active) | 9.57% (active) | 80.6% | -18.6% (active) | 41% | 35.6% | 89% | 25.1% | 47.8% | 36.4% |  | 39.5% | 23.2% | -19.6% (active) | 50.5% | 12.3% | 20.1% |  |
| Cn1c2c(c(=O)[nH]c1=O)NC1=C(C(=O)c3ccccc31)C1(C=C(O)c3ccccc31)N2 (stereo not given) | 109% | 113% | 101% | 111% | 75.7% | 99.9% | 102% | 97.7% | 121% | 89% | 124% | 105% |  | 103% | 135% | 107% | 115% | 96.8% | 96.9% | 112% |
| CN(CCc1ccccc1)C(=S)N(C(=O)c1ccc([N+](=O)[O-])cc1)c1ccc(Cl)cc1 | 97.5% | 102% | 102% | 102% | 67% | 100% | 98.2% | 88% | 109% | 73.1% |  | 101% |  | 91.7% | 110% | 92.6% | 101% | 94.8% | 83.9% | 40.6% |
| Cc1ccc(C(=O)c2oc3ccc4c(C)cc(=O)oc4c3c2C)cc1 | 40.4% | 63.1% | 61.3% | 3.14% (active) | 9.32% (active) | 25.7% | 14.8% | 57.3% | -59.7% (active) | 64.7% |  | 46.8% | 37.2% | 52.1% | 4.06% (active) | 46.7% | -4.34% (active) | 42.5% | 23% | 11.7% |
| OCCNc1nc(Nc2ccc(C3=NN(c4cc(Cl)cc(Cl)c4)C(c4ccc(C(F)(F)F)cc4)C3)cc2)nc(N2CCOCC2)n1 (stereo not given) | 76% | 80.3% | 74.5% | 46.4% | 98.6% | 85.3% | 59.2% | 42.7% |  | 82.7% | 90% | 59.7% | 19.7% | 74.1% | 71% | 54.3% | 94.5% | 90.5% | 49.3% | 53.9% |
